The results in this text go back to PubChem BioAssay (NCATS).

SMILES strings stand for the structures. Records with an inconclusive call do not appear. Values without a mark were called inactive. Calls come from the whole dose curve; as a rule, active = well fitted inhibition curve with a large enough effect; inconclusive = small, poorly fitted or top-dose-only effect; inactive = flat fitted curve, though single readings scatter.
% is set by controls: 0 for no effect and ±100 for the full control effect.

The assay in a line: Drug repurposing screens with cells derived from glioblastoma tumor samples (AID 1345199). Note: nearly all actives have a fitted effect of over 40% in size. The note with it: GBM patient neurospheres viability, ATP luminescence, 48 h; at 45.9 µM (top of the series); tumour line D. In outline:
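Primary testing used CD133+ neurospheres from four GBM patients, seven concentrations, 48 h exposure and ATP-based viability; confirmation added three slower-growing patient lines.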
For the molecule `CC[C@]12CCCN3CCc4c(n(c5ccccc45)[C@@](O)(C(=O)OC)C1)[C@@H]32`, the activity, negative = cell killing was 5.83%.

Turning to `CN1CC(=O)NC1=N`, the activity, negative = cell killing was -12.2%. Next, `O=C(/C=C/c1ccc(O)c(O)c1)O[C@@H]1C[C@@](OC(=O)/C=C/c2ccc(O)c(O)c2)(C(=O)O)C[C@@H](O)[C@@H]1O`: -4.97%; `Cn1c(=O)c2c(ncn2CCO)n(C)c1=O`: -0.441%. Under `OCc1ccc(Cl)cc1Cl` stands -3.9%; under `CC(=O)N1C[C@H](O)C[C@H]1C(=O)O`, 12.1%. Next, `CC(=O)NCc1c(I)c(NC(C)=O)c(I)c(C(=O)O)c1I`: -11.6%; `Cc1c(C)c2c(c(C)c1OC(=O)c1cccnc1)CC[C@@](C)(CCC[C@H](C)CCC[C@H](C)CCCC(C)C)O2`: -0.0875%; `NC(=O)NS(=O)(=O)c1ccc(N)cc1`: 9.92%. Consider `O=C(O)c1cc(=O)c2ccccc2o1`, for which the activity, negative = cell killing was -22.4%. For `CN1C(=O)CC(c2ccccc2)C1=O` (stereo unspecified), the activity, negative = cell killing was 1.43%. Under `COc1nccnc1NS(=O)(=O)c1ccc(N)cc1` stands -17.5%; under `CC(=O)N[C@@H](CC(C)C)C(=O)O`, -9.62%; under `COc1ccc(-c2cc(=O)c3c(O)cc(O[C@@H]4O[C@H](CO[C@@H]5O[C@@H](C)[C@H](O)[C@@H](O)[C@H]5O)[C@@H](O)[C@H](O)[C@H]4O)cc3o2)cc1O`, 0.355%. Next, `Cc1c(I)c(=O)n(-c2ccccc2)n1C`: -14%. Next, `O=C(O)CCC(=O)O`: -1.31%.
